Laboratory results from PubChem BioAssay AID1159580 (chemical genetic matrix, 2015).
About 2,000 (36%) of roughly 5,500 compounds were called active. Not shown: some 18% with an inconclusive outcome. Rule as the data show it: active = normalized growth mostly below about 0.91 (no sharp cut-off); inconclusive = no clear call, values can overlap the other calls; inactive = mostly above about 0.92. Some of the results follow.

Experiment: chemical genetic growth profiling, strain panel (AID 1159580);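 also: tested at 20 µM; growth read once vehicle control cultures reached saturation at 30 °C; 1 = growth at the plate median or of vehicle wells; lower values mean less growth of the strain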
Conditions: growth OD
[1] = S. cerevisiae deletion strains, locus YHR030C, strain SLT2, active compounds read low

Measured: normalized growth

CC(C)(C)OC(=O)N1CCN(Cc2ccccc2)CC1
inactive: S. cerevisiae deletion strains, locus YAL013W, strain DEP1, active compounds read low 1 | S. cerevisiae deletion strains, locus YBR229C, strain ROT2, active compounds read low 1 | S. cerevisiae deletion strains, locus YDL101C, strain DUN1, active compounds read low 1.02 | S. cerevisiae deletion strains, locus YDR150W, strain NUM1, active compounds read low 1.03 | S. cerevisiae deletion strains, locus YEL061C, strain CIN8, active compounds read low 0.98 | S. cerevisiae deletion strains, locus YGR078C, strain PAC10, active compounds read low 0.999 | S. cerevisiae deletion strains, locus YGR229C, strain SMI1, active compounds read low 1.02 | [1] 1.08 | S. cerevisiae deletion strains, locus YHR087W, strain rtc3, active compounds read low 0.991 | S. cerevisiae deletion strains, locus YJR043C, strain POL32, active compounds read low 0.998 | S. cerevisiae deletion strains, locus YJR075W, strain HOC1, active compounds read low 1 | S. cerevisiae deletion strains, locus YKL190W, strain CNB1, active compounds read low 1.01 | S. cerevisiae deletion strains, locus YLR039C, strain RIC1, active compounds read low 0.967 | S. cerevisiae deletion strains, locus YLR058C, strain SHM2 (second series), active compounds read low 0.986 | S. cerevisiae deletion strains, locus YLR085C, strain ARP6, active compounds read low 0.997 | S. cerevisiae deletion strains, locus YLR262C, strain YPT6, active compounds read low 1.04 | S. cerevisiae deletion strains, locus YML094W, strain GIM5, active compounds read low 0.989 | S. cerevisiae deletion strains, locus YMR219W, strain ESC1, active compounds read low 0.994 | S. cerevisiae deletion strains, locus YMR263W, strain SAP30, active compounds read low 1.01 | S. cerevisiae deletion strains, locus YNL153C, strain GIM3, active compounds read low 1 | S. cerevisiae deletion strains, locus YNL298W, strain CLA4 (second series), active compounds read low 1.01 | S. cerevisiae deletion strains, locus YNL322C, strain KRE1, active compounds read low 1 | S. cerevisiae deletion strains, locus YNR030W, strain Alg12, active compounds read low 0.992 | S. cerevisiae deletion strains, locus YOL006C, strain TOP1, active compounds read low 1.08 | S. cerevisiae deletion strains, locus YPL055C, strain LGE1, active compounds read low 1.03 | S. cerevisiae deletion strains, locus YPL241C, strain CIN2, active compounds read low 1.01 | S. cerevisiae deletion strains, locus YPR135W, strain CTF4, active compounds read low 1.04 | S. cerevisiae strains, strain wild type, active compounds read low 1.02

CN1CCN(C(c2ccccc2)c2ccc(Cl)cc2)CC1 (stereo unspecified)
inactive: [1] 0.974 | S. cerevisiae deletion strains, locus YHR079C, strain IRE1, active compounds read low 0.986 | S. cerevisiae deletion strains, locus YJL095W, strain BCK1, active compounds read low 0.974 | S. cerevisiae deletion strains, locus YJR066W, strain TOR1, active compounds read low 0.979 | S. cerevisiae deletion strains, locus YLR113W, strain HOG1, active compounds read low 0.962 | S. cerevisiae deletion strains, locus YNL183C, strain NPR1, active compounds read low 0.914 | S. cerevisiae deletion strains, locus YOR231W, strain MKK1, active compounds read low 0.981 | S. cerevisiae deletion strains, locus YPL256C, strain CLN2, active compounds read low 0.951
